Screening data: PubChem, Sanford-Burnham Center for Chemical Genomics
Mdm2-MdmX inh: human Mdm2/MdmX binding inhibition. O15151+Q00987. SaOS-2 split-luciferase Mdm2/MdmX complementation, luminescence. inhibition, % at 8 µM. 330,000 tested, 3% active. AID 485346;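 active = inhibition of at least 50% at 8 µM in the primary screen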
Target sequence (O15151 whole entry, looked up): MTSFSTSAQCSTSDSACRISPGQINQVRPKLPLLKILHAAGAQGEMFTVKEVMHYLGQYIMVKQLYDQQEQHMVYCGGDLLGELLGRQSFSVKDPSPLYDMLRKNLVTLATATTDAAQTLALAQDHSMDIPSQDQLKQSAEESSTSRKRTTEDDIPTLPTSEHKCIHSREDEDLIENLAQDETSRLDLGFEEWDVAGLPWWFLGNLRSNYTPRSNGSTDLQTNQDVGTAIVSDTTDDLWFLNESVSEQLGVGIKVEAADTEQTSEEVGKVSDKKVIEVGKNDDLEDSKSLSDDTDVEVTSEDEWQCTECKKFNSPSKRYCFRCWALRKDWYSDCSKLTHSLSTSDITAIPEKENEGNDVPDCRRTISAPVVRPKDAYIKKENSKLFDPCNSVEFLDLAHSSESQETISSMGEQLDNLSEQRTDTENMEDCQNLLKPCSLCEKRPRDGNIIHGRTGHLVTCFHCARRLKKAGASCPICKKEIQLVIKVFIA
Target sequence (Q00987 whole entry, looked up): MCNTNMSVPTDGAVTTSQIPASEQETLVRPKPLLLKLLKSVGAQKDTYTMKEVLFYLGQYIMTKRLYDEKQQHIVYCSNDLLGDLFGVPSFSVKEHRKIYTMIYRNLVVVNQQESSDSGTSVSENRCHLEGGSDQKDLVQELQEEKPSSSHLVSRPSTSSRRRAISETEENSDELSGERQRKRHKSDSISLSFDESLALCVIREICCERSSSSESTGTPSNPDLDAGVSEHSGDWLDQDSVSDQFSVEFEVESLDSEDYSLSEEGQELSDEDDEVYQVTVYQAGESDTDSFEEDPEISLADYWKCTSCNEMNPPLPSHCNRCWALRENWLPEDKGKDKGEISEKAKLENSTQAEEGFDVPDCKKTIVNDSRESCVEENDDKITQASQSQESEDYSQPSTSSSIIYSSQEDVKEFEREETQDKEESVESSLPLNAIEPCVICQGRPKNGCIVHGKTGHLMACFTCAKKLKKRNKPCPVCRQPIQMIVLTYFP
TIM10 inh: inhibits growth of TIM10 yeast strain. S. cerevisiae TIM10 strain growth, BacTiter-Glo luminescence, 24 h. inhibition, % at 10 µM. 330,000 tested, 1.4% active. AID 463195;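 active = inhibition of 40% or more at the single tested concentration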;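 note: wild-type TIM10 isogenic control strain grown at permissive 25 °C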
MPTP block: blocks calcium-induced mitochondrial swelling; AID 602449; isolated mouse mitochondria, Ca2+ swelling absorbance, 30 min; inhibition, % at 10 µM; 360,000 tested, 1.4% active;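 active = inhibition of 50% or more, scaled per plate between neutral and stimulator controls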;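 note: 0% = DMSO wells given calcium and 100% = 1 mM EGTA wells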
tim10-1 inh: inhibits growth of tim10-1 mutant yeast | 330,000 tested, 2.2% active | S. cerevisiae tim10-1 ts strain growth, BacTiter-Glo, 24 h | inhibition, % at 20 µM;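 active = inhibition of at least 40%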;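 note: mutant grown at 25 °C; 0% = DMSO wells with yeast and 100% = wells holding no yeast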
tim23-1 inh: growth inhibitors of tim23-1 mutant yeast | inhibition, % at 20 µM | 330,000 tested, 1.3% active | AID 463212 | S. cerevisiae tim23-1 growth, BacTiter-Glo luminescence, 24 h;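 active = growth inhibition of the mutant yeast at or above 50%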;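 note: temperature-sensitive mutant grown at 25 °C; plate controls were DMSO-treated mutant yeast for no effect and medium wells lacking yeast for full effect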
tim10-1 confirm: confirmation of tim10-1 mutant yeast growth inhibitors | shares compounds with tim10-1 inh | S. cerevisiae tim10-1 ts strain growth, BacTiter-Glo, 24 h | inhibition, % at 20 µM | 7,400 tested, 56% active;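 active = inhibition of yeast growth at or above a set limit in either of two repeat tests at 20 µM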;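 note: tim10-1 mutant grown at permissive 25 °C to find synthetic lethal compounds; 0% = DMSO yeast wells and 100% = medium wells without yeast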
TIM10 conf: confirmation of TIM10 yeast growth inhibitors | AID 463215 | S. cerevisiae tim10 strain growth, BacTiter-Glo luminescence, 24 h | inhibition, % at 10 µM | 4,600 tested, 63% active | shares compounds with TIM10 inh;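 active = inhibition of yeast growth at or above a set limit in either of two replicates at 10 µM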;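 note: this counterscreen used the strain with wild-type TIM10; 0% = yeast with DMSO and 100% = medium wells lacking yeast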
tim23-1 confirm: tim23-1 yeast growth inhibition, confirmed | shares compounds with tim23-1 inh | S. cerevisiae tim23-1 growth, BacTiter-Glo luminescence, 24 h | inhibition, % at 20 µM | 4,400 tested, 83% active;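 active = inhibition above about 39% in either of two replicate wells at 20 µM, limit read from the data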;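 note: temperature-sensitive tim23-1 mutant grown at 25 °C; 0% = DMSO wells with yeast and 100% = medium wells without yeast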
Mdm2 MdmX conf: confirmation of human Mdm2/MdmX interaction inhibitors; shares compounds with Mdm2-MdmX inh; Mdm2-MdmX binding, luminescent assay; inhibition, % at 8 µM; 10,000 tested, 55% active; AID 489028; in the data active = inhibition above about 40%
Full FLuc ctr: inhibits full-length luciferase, flagging false Mdm2/MdmX hits; shares compounds with Mdm2-MdmX inh; SaOS-2 full-length luciferase counterscreen, luminescence; inhibition, % at 8 µM; 6,200 tested, 77% active; AID 504607;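 active = mean inhibition at 8 µM reaching about 37%, which flags the compound as non-specific, limit read from the data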;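 note: p53-null SaOS-2 cells with luciferase driven by a doxycycline-inducible promoter; compound on cells about two nights before reading with doxycycline added after day one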
Starred values were filed as active, the others as inactive; x = not tested or not shown. Sampled rows, rich in hits. Any-hit rate of the full collection: about 6.3%.

SMILES	Mdm2-MdmX inh	TIM10 inh	MPTP block	tim10-1 inh	tim23-1 inh	tim10-1 confirm	tim23-1 confirm	Mdm2 MdmX conf	Full FLuc ctr	others
N#Cc1nc(-c2ccco2)oc1NCc1ccccc1Cl	22.2	-16.0	5.0	18.8	42.8	x	x	x	x
CCSc1ccc(C(=O)Nc2ccc(Br)cn2)cc1[N+](=O)[O-]	16.5	-1.1	1.4	0.7	26.3	x	x	x	x
CCOC(=O)c1c(C)oc2c1C(=O)c1ccccc1C2=O	53.7*	72.5*	2.9	71.8*	78.9*	73.6*	93.9*	24.9	x	TIM10 conf=64.4*
C=CCNc1nc(-c2ccccn2)nnc1-c1ccccc1	55.1*	46.5*	-0.7	49.3*	4.1	40.6*	x	60.2*	40.5*	TIM10 conf=24.6
COc1ccc2cc3cc(C(=O)NCCN4CCN(c5ccccc5F)CC4)oc3nc2c1	56.5*	79.0*	0.7	70.9*	14.7	63.0*	x	14.1	x	TIM10 conf=-9.3
Cc1cccc(NS(=O)(=O)c2ccc(-c3cnc(C4CC4)o3)cc2)c1C	84.9*	19.0	-0.2	58.5*	68.9*	51.6*	51.7*	65.5*	75.6*
CN1CCN(c2cc(N3CCN(C(=O)c4ccco4)CC3)c3c4c(onc24)-c2ccccc2C3=O)CC1	100.4*	47.1*	1.9	55.8*	69.2*	46.8*	74.2*	74.0*	24.3	TIM10 conf=47.5*
O=c1c2ccccc2nc(-c2ccc(Cl)c(Cl)c2)n1O	81.9*	62.1*	1.7	49.1*	79.1*	29.6*	73.4*	64.2*	26.8	TIM10 conf=54.8*
Cn1c2ccccc2c(=O)c2c(=O)n(C3CCCCC3)c(-c3cccs3)nc21	58.5*	34.0	-0.1	43.4*	60.5*	36.0*	69.2*	69.3*	62.6*
COCCN1C(=O)COc2ccccc2C1C(=O)Nc1ccc2c(c1)OCCO2 (stereo unspecified)	x	x	0.6	x	x	x	x	x	x
C[C@@H]1CN([C@@H](C)CO)C(=O)CCCn2nncc2CO[C@H]1CN(C)C(=O)c1ccncc1	x	x	0.1	x	x	x	x	x	x
CC(=O)O/N=C1\C(=O)N(Cc2ccc(C)cc2)c2ccccc21	0.7	28.9	0.9	22.3	41.2	x	x	x	x
CC(CNC(=O)CC[C@H]1O[C@@H](n2cnc3c(NC(=O)c4ccccc4)ncnc32)[C@H](O)[C@@H]1O)c1ccccc1 (stereo partly specified)	x	x	0.5	x	x	x	x	x	x
Cc1oc2c(c1C(=O)c1ccccc1)C(=O)C(=O)c1ccccc1-2	96.9*	50.9*	0.9	56.2*	67.8*	49.5*	67.1*	71.8*	0.2	TIM10 conf=53.3*
O=C(Nc1ccc2oc(-c3ccncc3)nc2c1)c1ccc([N+](=O)[O-])o1	56.3*	52.8*	1.7	45.4*	69.0*	68.3*	78.9*	44.0*	45.1*	TIM10 conf=74.9*
COc1ccc(C(=O)N2CCc3cc(OC)c(OC)cc3C2)cc1OC	0.3	4.4	0.0	15.8	24.5	x	x	x	x
CNC(=O)c1ccsc1NC(=O)c1ccccc1	-11.5	10.8	-1.2	-14.9	-20.6	x	x	x	x
Cc1cc(C)n(-c2nnc3n2N=C(c2ccccc2)CS3)n1	-10.1	10.4	5.7	11.4	1.2	x	x	x	x
C=CCn1c(O)c(N=NC(=S)Nc2ccccc2F)c2ccccc21	75.8*	45.6*	2.0	47.5*	14.1	43.7*	x	57.0*	50.0*	TIM10 conf=29.1
CCN(c1ccccc1)S(=O)(=O)c1ccc(C(=O)N(CCCN(C)C)c2nc3cc4c(cc3s2)OCO4)cc1	65.0*	52.5*	0.8	63.8*	44.0	59.9*	x	48.7*	47.6*	TIM10 conf=46.1*
O=C1CC(=Nc2ccccc2)NN1c1ccccc1	58.4*	49.1*	37.6	55.1*	58.5*	45.2*	75.8*	0.9	x	TIM10 conf=44.0*
Cn1c(C(=O)Nc2ccccc2)cc2sccc21	-26.7	29.6	-0.1	-7.3	36.7	x	x	x	x
CC(=O)Nc1ccc(S(=O)(=O)c2ccnc3cc(Cl)ccc23)cc1	x	x	1.2	x	x	x	x	x	x
CCOc1cccc(/C=N/NC(=O)c2ccc3c(c2)OCCO3)c1O	56.0*	1.1	-1.4	48.4*	26.1	-33.1	x	43.0*	45.3*
CCS(=O)(=O)c1ncc(Cl)c(C(=O)Nc2ccc(S(=O)(=O)N3CCC(C)CC3)cc2)n1	100.4*	-14.2	-2.5	41.6*	40.3	-34.5	x	100.2*	51.8*
SMILES	Mdm2-MdmX inh	TIM10 inh	MPTP block	tim10-1 inh	tim23-1 inh	tim10-1 confirm	tim23-1 confirm	Mdm2 MdmX conf	Full FLuc ctr	others
O=C(N/N=C/c1ccc([N+](=O)[O-])s1)c1cccc(Br)c1	76.8*	30.4	7.4	52.5*	39.3	25.8	x	68.1*	37.5*
Cc1ccc(F)c([C@H]2C3C=CCC(c4ccccc4)C3C(=O)N2Cc2ccccc2)c1 (stereo partly specified)	57.6*	3.9	6.2	43.8*	6.4	31.2*	x	24.0	x
CCCCC(=O)N(C)c1c(CC)nc2c(OCc3cc(Cl)cc(Cl)c3)cccn12	x	x	0.0	x	x	x	x	x	x
Cc1ccc(NC(=S)NCc2ccc3[nH]c4c(c3c2)CCCC4)cc1	72.0*	45.7*	3.0	46.7*	48.3	29.0*	x	7.8	x	TIM10 conf=30.3
Cc1[nH]c2c(ccc3ccccc32)c1C1C(CCN)C1(C)C (stereo unspecified)	60.9*	29.2	-1.0	44.5*	48.5	32.5*	x	40.3*	77.1*
CC/C(=N\NC(=O)c1cc(C)oc1C)c1ccc(OC(F)F)cc1	x	x	0.1	x	x	x	x	x	x
COCCNC(=O)c1cccc(NC(=O)C2=C(C)OCCS2)c1	-27.6	-4.7	-0.1	19.2	7.4	x	x	x	x
Cc1c(Cl)cccc1NC(=S)N=Nc1c(O)n(CN2CCOCC2)c2ccccc12	81.9*	53.2*	8.0	59.0*	39.9	48.7*	x	63.1*	51.4*	TIM10 conf=30.4*
Cc1ccc(S(=O)(=O)NCC(=O)OCCOc2ccccc2F)cc1	4.6	2.8	-2.2	25.2	18.0	x	x	x	x
CCCc1nc2ccc(Cl)cn2c1Cc1ccccc1	x	x	-1.6	x	x	x	x	x	x
O=C(c1[nH]c(C(F)(F)F)nc1-c1ccccc1)N1CCN(C/C=C/c2ccccc2)CC1	x	x	-0.5	x	x	x	x	x	x
O=C1NNC(c2ccccc2)=N/C1=C\c1ccco1	21.0	8.6	2.6	-4.5	11.6	x	x	x	x
CN1CCN(Cc2cc(COCc3ccccc3)c3cccnc3c2O)CC1	59.8*	8.8	-3.2	46.9*	10.4	25.1	x	75.0*	29.5
